Luciferase inh = qHTS Assay for Inhibitors of Firefly Luciferase | Luciferin 4-monooxygenase (Photinus pyralis), P08659 | purified firefly luciferase, luminescence, 8 min | Potency, µM (top dose mostly 57.1 µM), for inactives: at the highest dose activity change, negative = inhibition, usual class: inhibitors | hit rate 2.2% among 72,000; also: potency is read from the fitted curve at half-maximal effect; % is scaled to controls: 0 for no effect and ±100 for the full control effect; nearly all actives have a fitted effect of over 40% in size
Target sequence (P08659 whole entry, looked up): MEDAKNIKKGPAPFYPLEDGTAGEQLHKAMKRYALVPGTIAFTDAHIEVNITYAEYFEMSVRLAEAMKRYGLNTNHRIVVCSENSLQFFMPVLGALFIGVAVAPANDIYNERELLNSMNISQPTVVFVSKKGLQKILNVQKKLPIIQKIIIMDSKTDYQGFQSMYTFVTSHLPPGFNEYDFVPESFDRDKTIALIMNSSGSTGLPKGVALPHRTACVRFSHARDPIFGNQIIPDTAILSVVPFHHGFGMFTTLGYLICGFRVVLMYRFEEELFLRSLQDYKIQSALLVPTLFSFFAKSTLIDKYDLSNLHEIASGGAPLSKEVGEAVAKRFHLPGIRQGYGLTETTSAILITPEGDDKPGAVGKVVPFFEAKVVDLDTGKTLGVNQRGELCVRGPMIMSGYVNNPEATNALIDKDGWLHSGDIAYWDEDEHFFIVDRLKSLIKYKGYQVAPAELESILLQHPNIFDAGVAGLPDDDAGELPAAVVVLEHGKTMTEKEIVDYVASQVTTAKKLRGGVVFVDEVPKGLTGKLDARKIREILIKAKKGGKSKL
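Substrate buffer containing 10 uM ATP (pH 7.2 imidazole, Mg2+, KCl, detergent, BSA) is dispensed, compound pinned in, then luciferase/luciferin detector mix added. After 8 min at ambient temperature, light output is measured.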
Hsp90 Hop PPI = qHTS Assay for Disrupters of an Hsp90 Co-Chaperone Interaction | hit rate 0.44% among 71,000 | AID 595, 2007 | AlphaScreen TPR2A-His6 binding biotin-Hsp90 C-terminal peptide | Potency, µM (titrated, usually from 57 µM), for inactives: top-dose activity change, negative = inhibition; active = well fitted curve in either direction with a large enough effect; inconclusive = small, poorly fitted or top-dose-only effect, or another doubt; also: potency is read from the fitted curve at half-maximal effect; % is scaled to controls: 0 for no effect and ±100 for the full control effect
IkB sig inh = IkB Signaling; hit rate 0.04% among 110,000; ABC-DLBCL IkBa-CBG/CBR dual luciferase ratio, 4 h; response scale: scaled: untreated 0%, proteasome inhibitor 100%; Potency, µM (top dose mostly 57.1 µM), inactives show at the highest dose IkBa stabilization activation; active = well fitted curve in the direction sought with a large enough effect in the signal ratio, not every such curve was filed as active; inconclusive = small, poorly fitted or top-dose-only effect, or a change in a side signal; the % refers to the signal ratio;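 also: potency is read from the fitted curve at half-maximal effect; the direction sought is a rising ratio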
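Curves were fitted separately to fusion (green), unfused (red) and ratio luminescence, then classed by r2, magnitude and activity. Cells: OCI-Ly3, 4 h compound plus doxycycline at 37C; 10 uM MG-132 defined full response.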
IMPase cell inh = qHTS Assay for Identifying the Cell-Membrane Permeable IMPase Inhibitors; Inositol monophosphatase 1 (Rattus norvegicus), P97697; CHO-M1 cells, IP1 accumulation, HTRF TR-FRET ratio; inhibition (IP1 accumulation), % at 46.1 µM; 120,000 tested, under 10 active; AID 901, 2007; active = well fitted curve in the direction sought with a large enough effect in the signal ratio, not every such curve was filed as active; inconclusive = small, poorly fitted or top-dose-only effect, or a change in a side signal; inactive = no such curve, though single readings can be large or run the other way; the % refers to the signal ratio;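 also: cells stimulated with carbachol in lithium chloride buffer; plate controls were DMSO basal wells for no effect and reference inhibitor wells for full effect; higher means more IMPase inhibition seen as more IP1 and lower FRET ratio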
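Measured: the HTRF emission ratio (665/620 nm) plus the 620 nm donor channel, each fitted to the Hill equation to give AC50. Cells were CHO-M1 given compounds up to 46 uM and a 30 min carbachol stimulation at 37C.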
p53ts 32C tox = qHTS Screen for Compounds that Selectively Target Cancer Cells with p53 Mutations: Cytotoxicity of p53ts Cells at the Permissive Temperature; hit rate 0.93% among 130,000; Potency, µM (doses to about 46.1 µM), without a hit: at the top dose activity change, negative = cytotoxicity, actives largely listed as cytotoxic; H1299-p53A138V at 32C, ATP luminescence viability, 24 h;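 also: potency is read from the fitted curve at half-maximal effect; 0% = DMSO and -100% = full killing by reference compound; nearly all actives have a fitted effect of over 55% in size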
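H1299-p53 A138V cells (temperature-sensitive p53) exposed 24 h to up to 46 uM compound at 32C, where p53 is wild-type in conformation. Viability read as ATP luminescence and normalised to DMSO and 100 uM tamoxifen. AC50 fitted with the Hill equation.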
p53ts 39C tox = qHTS Screen for Compounds that Selectively Target Cancer Cells with p53 Mutations: Cytotoxicity of p53ts Cells at the Nonpermissive Temperature; Potency, µM (doses to about 46.1 µM), for the others: top-dose activity change, negative = cell killing, actives largely listed as cytotoxic; hit rate 1.5% among 130,000; H1299-p53A138V viability at 39C, ATP luminescence, 24 h; also: potency is read from the fitted curve at half-maximal effect; % is scaled to controls: 0 for no effect and ±100 for the full control effect; nearly all actives have a fitted effect of over 55% in size
An asterisk follows results filed as active; u = inconclusive; x = no result shown; [ ] = another dose, or the depositor's remark. This excerpt belongs to a sample that is enriched for hits. Unless noted, calls follow the shape of the dose curve; as a rule, active = well fitted curve in the direction sought with a large enough effect; inconclusive = small, poorly fitted or top-dose-only effect, or another doubt; inactive = no such curve, though single readings can be large; an effect the other way counts as inactive or inconclusive.

SMILES | Luciferase inh | Hsp90 Hop PPI | IkB sig inh | IMPase cell inh | p53ts 32C tox | p53ts 39C tox
Cc1ccc(C(=O)Nc2nc3ccc(S(C)(=O)=O)cc3s2)o1 | x | x | x | -12.4 | 11.2µM* | 12.6µM*
CCCCNC(=O)CSc1nnc(C)c2c(C)n(-c3ccccc3)nc12 | x | x | u | x | 7.1% | 15.8µM*
O=C(Nc1nnc(-c2cccs2)o1)c1ccco1 | x | x | x | 1.0 | x | x
O=C1C2=CC[C@@H]3C(=O)N(c4ccc(F)cc4F)C(=O)[C@H]3[C@H]2[C@H](O)[C@H]2O[C@H]12 | 0.9%[11.4 µM] | x | x | x | 10.4%[9.22 µM] | 0.6%[9.22 µM]
O=C(CS(=O)(=O)c1ccccc1)c1ccc2c(c1)OCCO2 | 12.6µM* | -3.2% | 5.7% | -4.9 | u | -12.5%
Cc1ccccc1-c1nc2c3c(-c4ccccc4)c(-c4ccccc4)oc3ncn2n1 | x | x | 3.6% | 5.8 | -1.1% | 6.9%
Cc1csc(NC(=O)CCn2c(=O)sc3ccccc32)n1 | -14.3% | 1.3% | 0.3% | 5.2 | -4.3% | -15.1%
COc1ccc(C2C3=C(CCCC3=O)Nc3nc4ccccc4n32)c(OC)c1OC (stereo not given) | 3.8% | 5.7% | -0.4% | x | 22.4% | -7.8%
COc1c(-c2coc3cc4c(cc3c2=O)CC(OC(C)=O)C(C)(C)O4)ccc2c1C=CC(C)(C)O2 (stereo not given) | x | x | x | x | 3.8% | -1.9%
c1ccc2c(c1)oc1c(NCCN3CCOCC3)ncnc12 | -0.8% | -3.1% | -3.0% | 4.2 | -5.5% | -3.4%
c1ccc(OCCSc2nnc3sc4ccccc4n23)cc1 | 25.1µM* | 4.9% | u | 2.8 | u | u
CC(C)(C)C(=O)NCCc1nc2ccccc2n1CCCCOc1ccc(Cl)cc1 | x | x | u | x | 6.4% | 31.6µM*
CN(C)S(=O)(=O)c1ccc2nc(NC(=O)c3cccnc3)sc2c1 | 12.6µM* | -3.4% | -1.3% | -8.2 | 15.8µM* | u
CC(C)c1ccc(NC(=O)c2ccc3oc(=O)c(S(=O)(=O)c4ccc(F)cc4)cc3c2)cc1 | x | x | u | x | 10µM* | 2.51µM*
CCc1cc2c(c(CC)n1)CCC(=O)N2Cc1ccc(-c2ccccc2-c2nn[nH]n2)cc1 | 15.8µM* | 2.0% | 0.3% | -4.9 | 12.6% | 7.3%
Cc1ccc(C(=O)/C=C/c2cn(CC(O)CN3CCCCCC3)c3ccccc23)cc1 (stereo not given) | x | x | u | x | u | 12.6µM*
CCOC(=O)c1ccccc1NC(=O)c1ccc2c(Cl)c3c(nc2c1)CCC3 | x | x | u | x | -26.8% | u
C=CCn1c(C)cc(C(=O)COc2ncnc3sccc23)c1C | 12.6µM* | -7.8% | 0.5% | -9.0 | u | 7.94µM*
COc1ccc(C2CC(c3cccs3)=Nc3ccccc3S2)cc1 (stereo not given) | x | x | x | 11.4 | 25.1µM* | 47.1%
CCOC(=O)c1ccc(NC(=O)c2cc(=O)c3ccc(C)c(C)c3o2)cc1 | x | x | -2.0% | x | u | 20µM*
COC(=O)c1ccccc1NC(=O)c1nc(S(=O)(=O)Cc2ccccc2F)ncc1Cl | x | x | 12.0% | x | 3.8% | 15.9%
Fc1cccc(F)c1/C=C/c1ccc2ccccc2n1 | x | x | x | 11.1 | x | x
COc1ccc(C(=O)COC(=O)CN2C(=O)NC(C)(C)C2=O)cc1OC | -5.0% | -0.8% | -0.5% | 0.9 | 0.6% | -3.2%
O=C(Nc1cccc(Br)c1)c1cc2ccccc2o1 | 7.94µM* | 28.4% | u | 5.1 | u | u
c1ccc2c(c1)oc1c(Nc3ccc(CN4CCOCC4)cc3)ncnc12 | 15.8µM* | -9.0% | u | 9.9 | u | u
Cc1ccc(Nc2ccc(N3CCN(C(=O)c4cccc([N+](=O)[O-])c4)CC3)nn2)cc1 | x | x | u | x | 2.2% | 25.2%
O=C(Nc1cccnc1)c1cc(-c2ccc3c(c2)OCO3)on1 | 0.794µM* | -6.0% | u | u | u | -29.5%
Cc1cc(C)c(S(=O)(=O)NCCc2cc3ccc(C)cc3[nH]c2=O)c(C)c1 | x | x | u | 20.5 | 7.0% | -7.5%
